Among the data in PubChem BioAssay AID463075 (University of Pittsburgh Molecular Library Screening Center, 2010) are activation (protection from cell death) values, retold here.

SMILES strings stand for the structures. Values joined by “and” are separate entries in the source; they are usually repeats but may differ in a detail not shown here. Identical values can stand only once. The campaign covered roughly 220,000 compounds. About 150 (0.068%) were called active. The list comes from a sample in which actives are over-represented; it also holds similar structures and randomly drawn compounds. A number with no mark means an inactive call.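 The calls were made as follows: active = activation, meaning protection from cell death, of at least 50% relative to plate controls; inactive = activation below 50%.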

This assay can be described thus: inhibitors of TNF-alpha triggered necroptosis, primary screen, cell-based, Jurkat FADD-/-, single concentration (AID 463075).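 Also: necroptosis triggered by 40 ng/mL TNF-alpha added together with compound.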 The settings on record: Jurkat FADD-/- TNF necroptosis rescue, ATP luminescence, 24 h; at 10 µM; stronger effect = higher value; 0 = TNF only, 100 = no-TNF cells.
`N#CC1(NC(=O)COc2ccc3oc4ccccc4c3c2)CCCCC1`: the activation (protection from cell death) was 1.8%. The figure for `O=C1CC(NNc2ccccc2)C(=O)N1c1cccc(Cl)c1` (stereo unspecified) is -2.98%; for `CCC(C)n1c(-c2cc(OC)c(OC)c(OC)c2)nc2nc3ccccc3nc21` (stereo unspecified) it is -16.6%; for `CCOc1cccc(C(=O)Nc2cnn(Cc3ccccc3)c2)c1` it is -1.07%. The result for `COc1ccccc1CNC(=O)CN1CCC(n2cnc3cc(F)ccc32)CC1` reads 4.48%. The result for `CCOc1ccccc1NC(=O)C12CC3CC(C1)CC(c1ccc(C)cc1)(C3)C2` reads -1.89%. As for `Cc1cccc(NC(=O)c2nc[nH]c2C(=O)NCC(=O)OCc2ccccc2)c1`, the activation (protection from cell death) was -9.45%. `Cc1cc([N+](=O)[O-])nn1CCCC(=O)Nc1cccnc1Cl`: the activation (protection from cell death) is 0.812%.

Turning to `CN(C)/C=C/C(=O)c1cnc2sccn2c1=O`, the activation (protection from cell death) was -0.24%. For `CCOC(=O)C1=NN(c2ccc(Cl)cc2)/C(=C/C2=NCCc3cc(OC)c(OC)cc32)S1`, the activation (protection from cell death) was -2.32%. The figure for `CCCN(CC(=O)Nc1ccc(C(N)=O)cc1)CC(=O)Nc1ccccc1C` is 8.38%; for `CN1C(C)(C)CC(NC(=O)CCC(=O)NC2CC(C)(C)N(C)C(C)(C)C2)CC1(C)C` it is 0.679%; for `COc1ccc(C(=O)NC2CCN(C(=S)Nc3ccccc3)CC2)cc1` it is 0.717%. The figure for `COc1ccc(S(=O)(=O)N2CCN(C(=O)c3cc(C)oc3C)CC2)cc1` is 2.28%; for `c1ccc(-c2csc(N3CCc4ccccc4C3)n2)cc1` it is -3.03%. Turning to `O=C(Cc1c(F)cccc1Cl)Nc1ncc([N+](=O)[O-])s1`, the activation (protection from cell death) was 59.9% (active).

Take `O=C(Nn1cnc2ccccc2c1=O)c1ccc([N+](=O)[O-])cc1Cl`: the activation (protection from cell death) is -1.3%. For `COc1ccc(CCN2C(=O)CC(N3CCC(C(N)=O)CC3)C2=O)cc1OC` (stereo unspecified), the activation (protection from cell death) is 1.77%.

As to `C=CCOc1c(CNn2cn[nH]c2=S)cccc1OC`, the activation (protection from cell death) is -0.439%. For the compound `CCOC(=O)C(=O)C1C(=O)Nc2ccccc21` (stereo unspecified), the activation (protection from cell death) was -0.27%. As for `O=C(Nc1ccccc1-c1ccccc1)c1cccs1`, the activation (protection from cell death) was -1.99%. As for `O=C(O)c1n[nH]nc1-c1ccccc1`, the activation (protection from cell death) is -0.36%.

`COC(=O)c1ccc(CSc2ccccc2C)o1`: the activation (protection from cell death) is 6.63%. In the case of `Cc1ccc(C(=O)/C=C/Nc2ccc(S(=O)(=O)Nc3onc(C)c3C)cc2)cc1`, the activation (protection from cell death) is 1.49%.

Take `COc1ccc(NC(=O)c2sccc2SCC#N)cc1`: the activation (protection from cell death) was -2.27%. The result for `Clc1ccc(-c2cc(C3CCNCC3)[nH]n2)c(Cl)c1` reads 4.13%. Take `CCOC(=O)c1c(N)sc2c1CCCC2=O`: the activation (protection from cell death) is -2.66%. Regarding `C=C(Cl)COC(=O)C1C2C=CC(C2)C1C(=O)O` (stereo unspecified), the activation (protection from cell death) is -1.48%. For the compound `O=S(=O)([N-]c1nc2ccccc2nc1-[n+]1ccc(Cc2ccccc2)cc1)c1ccc(Br)s1`, the activation (protection from cell death) was -3.84%. The result for `Nc1c(-c2cccc(Cl)c2)cnn1-c1cccc([N+](=O)[O-])c1` reads -1.25%. Consider `CCN(Cc1ccncc1)C(=O)c1cccc(S(=O)(=O)N2CCOCC2)c1`, for which the activation (protection from cell death) is 0.919%.

For `Cc1nn(CC(=O)Nc2ccc3c(c2)OCO3)c(C)c1[N+](=O)[O-]`, the activation (protection from cell death) was 0.0311%. `Cc1cc(C(=O)OCC(=O)Nc2ccc(F)c(F)c2)c(C)o1`: the activation (protection from cell death) is 3.31%. Turning to `C=CCn1c(P(C)(=O)O)nc2ccccc21`, the activation (protection from cell death) is 1.54% and 0.149%.

Consider `COc1ccc(OC)c(-c2c(=O)n(OCc3ccccc3Br)c3ccccc3[n+]2[O-])c1`, for which the activation (protection from cell death) was 0.8%. The result for `COc1ccc(/C(=N\O)c2nccc3cc(OC)c(OC)cc23)cc1OC` reads 0.543%; that for `COc1cccc(C2c3[nH]c4ccccc4c3CCN2Cc2cccc(C)n2)c1` (stereo unspecified), 0.616%; that for `Cc1c([N+](=O)[O-])c(N)nn1C`, 0.221%. Turning to `O=C(Nc1ccn(Cc2ccccc2F)n1)c1ccc(COc2ccc(Cl)cc2Cl)o1`, the activation (protection from cell death) is -6.7%. In the case of `CCN(CC(=O)Nc1cccc(S(N)(=O)=O)c1)Cc1nc2ccccc2c(=O)[nH]1`, the activation (protection from cell death) is 2.32%. For the compound `N#Cc1c(N2CCCCC2)nc(N)c2c(N)nc(SCC(=O)O)cc12`, the activation (protection from cell death) is -7.92%. On to `O=C(c1cccnc1)N(c1cc2sc(=O)oc2c2ccccc12)S(=O)(=O)c1ccccc1`, for which the activation (protection from cell death) was -6.46%. As to `CC(C)c1nc(CNC(=O)CC2C(=O)NCCN2Cc2ccoc2)cs1` (stereo unspecified), the activation (protection from cell death) was -0.307%.

In the case of `CCCC1(C(=O)OC)NC(c2ccco2)C2C(=O)N(C)C(=O)C21` (stereo unspecified), the activation (protection from cell death) was 0.819%. Turning to `CCCCCCC12CCC(C(=O)O)(CC1)CC2`, the activation (protection from cell death) is -1.53%.

Regarding `O=C(NC(=S)Nc1cccc(-c2ccc(CO)o2)c1)c1cccs1`, the activation (protection from cell death) was -0.171%.

As to `CC(C)CNC(=O)C(=O)NCc1ccccc1`, the activation (protection from cell death) is 1.96%.

For `COc1ccc(-c2ccc(CCC(=O)O)n2-c2ccc(O)cc2)cc1`, the activation (protection from cell death) was 0.347%. With `Cc1ccc(N2C(=O)SC(N(CC(=O)O)c3ccc(C)cc3)C2=O)cc1` (stereo unspecified), the activation (protection from cell death) was 0.355%. As to `CCN(CC)c1ccc(C(=O)c2cnc(/N=C/N(C)C)s2)cc1`, the activation (protection from cell death) is 2.87%. With `CCc1cccc(CC)c1NC(=O)COc1ccccc1C(=O)c1cc(C#N)c(=O)n(C2CCCCC2)c1`, the activation (protection from cell death) was 1.06%.
